Hits are enriched below; roughly 0.77% of the tested compounds scored in any of these assays.
Tb PYK inh – inhibitors of Trypanosoma brucei pyruvate kinase | Q57TT1 | TbPYK enzyme, Kinase-Glo Plus ATP luminescence, 45 min | Potency, µM (highest dose often 76.8 µM), for inactives: at the top dose activity, negative = inhibition, actives largely listed as inhibitors | 410,000 compounds, 0.12% hits; active = well fitted curve in the direction sought with a large enough effect; inconclusive = small, poorly fitted or top-dose-only effect, or another doubt; inactive = no such curve, though single readings can be large; an effect the other way counts as inactive or inconclusive; also: potency is read from the fitted curve at half-maximal effect; % is scaled to controls: 0 for no effect and ±100 for the full control effect; nearly all actives have a fitted effect of over 50% in size
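Readout: single end-point luminescence (Kinase-Glo Plus, 10 min). Reaction conditions were TbPYK/substrate plus 130 uM ADP, 45 min at RT, pH 7.2 TEA buffer. No-enzyme wells served as controls, and data were normalized before concentration-response fitting.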
RE007 growth inh – less growth of the S. pombe RE007 Vpr strain; S. pombe RE007 Vpr strain, BacTiter-Glo ATP luminescence, 24 h; Potency, µM (series often up to 92.2 µM), for the others: at the top dose activity change, negative = less growth, hits mostly inhibitors; 360,000 compounds, 0.21% hits; AID 651644; active = well fitted falling curve with a large enough effect; inconclusive = small, poorly fitted or top-dose-only effect; inactive = no such curve, though single readings can be large or run the other way; also: potency is read from the fitted curve at half-maximal effect; % is scaled to controls: 0 for no effect and ±100 for the full control effect; nearly all actives have a fitted effect of over 50% in size
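Fission yeast strain RE007, carrying one chromosomally integrated HIV-1 vpr copy, was seeded at OD 0.01 in PMG+AL medium with 23 nL pinned compound. After 24 h at 30 °C and 99% humidity, viability was read by BacTiter-Glo luminescence.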
NS1 function inh – influenza NS1 inhibition. Potency, µM (titrated, usually from 46.1 µM), without a hit: at the top dose activity, positive = more growth. 270,000 compounds, 0.4% hits. AID 2326; also: potency is read from the fitted curve at half-maximal effect; actives are rising curves; nearly all actives have a fitted effect of over 50% in size
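Compounds were scored for reversing the slow growth caused by influenza A NS1 in S. cerevisiae, measured by optical density at 600 nm. Assay medium contained 2% galactose at pH 6.0; NS1-free yeast of the same strain were the positive control.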
LmPK inh – inhibitors of Leishmania mexicana pyruvate kinase; Q27686; purified LmPK, Kinase-Glo ATP luminescence, 1 h; Potency, µM (top dose mostly 57.5 µM), for inactives: top-dose activity change, negative = inhibition, hits mostly inhibitors; 290,000 compounds, 0.37% hits; AID 1721; active = well fitted curve in the direction sought with a large enough effect; inconclusive = small, poorly fitted or top-dose-only effect, or another doubt; inactive = no such curve, though single readings can be large; an effect the other way counts as inactive or inconclusive; also: potency is read from the fitted curve at half-maximal effect; % is scaled to controls: 0 for no effect and ±100 for the full control effect
Target sequence (Q27686 whole entry, looked up): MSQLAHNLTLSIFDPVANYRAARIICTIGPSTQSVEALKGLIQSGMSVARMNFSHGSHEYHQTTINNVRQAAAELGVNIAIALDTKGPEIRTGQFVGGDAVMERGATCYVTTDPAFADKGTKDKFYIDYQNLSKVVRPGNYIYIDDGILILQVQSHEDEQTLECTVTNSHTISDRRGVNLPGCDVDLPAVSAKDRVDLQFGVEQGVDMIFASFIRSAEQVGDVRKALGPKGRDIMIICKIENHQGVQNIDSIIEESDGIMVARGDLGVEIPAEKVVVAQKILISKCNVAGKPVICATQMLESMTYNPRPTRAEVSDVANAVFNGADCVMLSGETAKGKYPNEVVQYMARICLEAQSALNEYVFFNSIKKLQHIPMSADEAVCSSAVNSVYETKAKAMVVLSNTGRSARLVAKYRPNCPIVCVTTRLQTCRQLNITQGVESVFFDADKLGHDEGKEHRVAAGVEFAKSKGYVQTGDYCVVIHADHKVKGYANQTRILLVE
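Kinase-Glo luminescence read after 1 h RT reaction of 0.1 nM LmPK with 0.5 mM PEP and 0.1 mM ADP. Activity scaled between uninhibited and enzyme-free controls.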
Flu NS1 inh – influenza NS1 function inhibition validation; shares compounds with NS1 function inh; influenza NS1 function cell assay, 15-point titration; activity change, negative = inhibition, % at 32.9 µM; 1,400 tested, under 10 active; AID 492980; also: 0% is about no effect
PR8 titer – reduces influenza A/PR/8/34 replication in MDCK cells; shares compounds with NS1 function inh; MDCK infected influenza A/PR/8/34, virus titer TCID50; hits give low values; virus titer (log TCID50), log10 TCID50 at 5 µM; 95 compounds, 30% hits; call rule not given here
Numbers without * were called inactive; u = inconclusive; x = no result given; [ ] = dose if it differs, or a comment. Unless noted, calls follow the shape of the full dose curve.

SMILES	Tb PYK inh	RE007 growth inh	NS1 function inh	LmPK inh	Flu NS1 inh	others
Cc1cccc(C(=O)Oc2ccccc2/C=N/NC(=O)c2ccc(NC(=O)C(C)(C)C)cc2)c1	-4.7%	-14.1%	20µM*	1.7%	31.8
CC(C)CC(=O)Nc1nnn(C)n1	14.4%	5.4%	10µM*	-7.1%	14.8
O=C(NCc1cccs1)C1CCCN1C(=O)Nc1ccccc1Cl (stereo unspecified)	-2.4%	-8.7%	u	1.3%	3.6	PR8 titer=8.5
C=C(NCc1ccccc1)c1ccccc1O	-7.9%	x	x	x	x
CCOC(=O)N1CCC(NC(=O)c2ccccc2C(=O)O)CC1	-0.5%	0.7%	u	5.3%	-2.5
COc1ccc2c(c1)c(C(=O)O)c(C)n2CCc1ccc(OC)c(OC)c1	-6.6%	-4.8%	6.31µM*	2.8%	5.6
Cc1ccc(S(=O)(=O)N2CCCCC2)cc1NC(=O)C1CCCO1 (stereo unspecified)	1.0%	12.3%	-2.4%	7.2%	x
COc1cccc(NC(=O)CC2SC(=Nc3ccccc3)NC2=O)c1 (stereo unspecified)	-5.6%	0.9%	-2.7%	0.4%	x
Cc1cc(OC(C)C(=O)N2CCC(c3nc4ccccc4o3)CC2)ccc1Cl (stereo unspecified)	-1.5%	x	x	x	x
COC(=O)c1ccc(N2NC(=O)/C(=C/c3cc(OC)c(O)c(OC)c3)C2=O)cc1	-10.3%	-5.9%	3.55µM*	-0.9%	0.3
CCCCc1nc2c(c3c1C[C@H](C)OC3)CN(C(=O)Nc1ccc(OC)cc1)CC2	x	x	x	-8.7%[11.5 µM]	x
O=C(c1ccc(S(=O)(=O)N2CCCC2)cc1)N1CCN(c2ccccc2)CC1	1.3%	6.5%	4.47µM*	0.2%	-32.4
COC(=O)[C@@]1(Cc2ccc(F)cc2)[C@H]2c3cc(C(=O)N4CCCC4)n(CCc4c[nH]c5ccc(OC)cc45)c3C[C@H]2CN1C(=O)c1ccccc1	x	x	12.6µM*	-0.5%	15.7
CN(C)S(=O)(=O)c1cc(NC(=O)CSc2ncc(C(F)(F)F)cc2Cl)ccc1Cl	2.7%	-18.4%	12.6µM*	4.2%	-11.4
CN(C)S(=O)(=O)c1ccc(NC(=O)CSc2nc3ccccc3n2-c2ccccc2)cc1	3.7%	2.0%	10µM*	-2.0%	4.6
CCCc1cc(=O)n(-c2nc3ccccc3s2)[nH]1	6.2%	6.1%	1.9%	-0.3%	x
Cc1ccc(/C=N/NC(=O)Cc2cccn2C)s1	-10.9%	-5.1%	2.82µM*	5.2%	11.4
CCCCS(=O)(=O)c1nc(-c2ccc(Br)cc2)cc(-c2ccccc2)c1C#N	0.2%	x	x	x	x
COc1ccc(C(=O)CSc2nnc(-c3ccccn3)n2Cc2ccco2)cc1	-14.0%	-11.5%	u	0.9%	-8.5
CC(C)(C)C1=CC(=Nc2ccccc2N)C=C(C(C)(C)C)C1=O	-28.1%	-3.7%	13.9%	-4.3%	x
Cc1cc(Cl)c(OCCN2C(=O)NC(C)(C)C2=O)c(Br)c1	x	8.9%[3.69 µM]	-10.3%	-3.0%	x
N#Cc1ccc(CN2CCN(C(=O)CNC(=O)Cc3ccccc3)CC2)cc1	0.0%	0.0%	x	x	x
CO[C@H]1C[C@@H]2CC[C@@H](C)[C@@](O)(O2)C(=O)C(=O)N2CCCC[C@H]2C(=O)O[C@H]([C@H](C)C[C@@H]2CC[C@@H](O)[C@H](OC)C2)CC(=O)[C@H](C)/C=C(\C)[C@@H](O)[C@@H](OC)C(=O)[C@H](C)C[C@H](C)/C=C/C=C/C=C/1C	2.2%	x	x	x	x
Cc1ccc(NC(=O)C2CCCN(S(=O)(=O)c3cnc[nH]3)C2)c(Br)c1 (stereo unspecified)	-1.2%	7.8%	2µM*	-1.8%	1.5
CCOCCCNC(=O)C(NC(=O)CC1NC(=O)NC1=O)c1ccc(Cl)cc1 (stereo unspecified)	-1.3%	9.6%	0.891µM*	0.2%	-17.3
SMILES	Tb PYK inh	RE007 growth inh	NS1 function inh	LmPK inh	Flu NS1 inh	others
CN(C)c1ccc(-c2cc([C@H]3[C@@H]4C=CCC[C@@]4(C)C(=O)N3Cc3ccccc3)ccc2F)cc1	-1.5%	3.3%	u	-1.3%	x
O=C1C2CCCN2C(c2ccc(F)cc2)N1c1ccc(Cl)cc1 (stereo unspecified)	-5.4%	-6.7%	3.98µM*	0.7%	15.0
CCOc1ccc(/C=N/NC(=O)Cc2csc(Nc3cccc(C(F)(F)F)c3)n2)cc1	-2.9%	-2.2%	10µM*	2.1%	-26.4
Cc1ccccc1NC(=O)C1CCCN(S(=O)(=O)c2cnc[nH]2)C1 (stereo unspecified)	-4.9%	-5.0%	14.1µM*	-3.0%	2.6
CN(C)c1ccc(-c2ccc([C@H]3[C@@H]4C=CCC[C@@]4(C)C(=O)N3Cc3ccccc3)c(F)c2)cc1	-0.6%	2.0%	5.62µM*	0.3%	-27.4
Cc1ccc(-n2c(CNc3cccc(Cl)c3)n[nH]c2=S)cc1	u	-12.8%	x	-8.0%	x
CC1Oc2ccccc2N(CC(=O)N2CCCCC2)C1=O (stereo unspecified)	-0.9%	-16.1%	10µM*	-4.2%	8.6
Cc1ccc(NC(=[OH+])c2cc3ccccc3cc2O)c(C)c1.Cc1ccc(NC(=[OH+])c2cc3ccccc3cc2O)c(C)c1.[Ni]	x	x	0.0%	x	x
Cc1c(OC(C)C(=O)NCC(O)c2ccccc2)ccc2c3c(c(=O)oc12)CCC3 (stereo unspecified)	-11.9%	-9.6%	-14.7%	1.2%	x
Cc1ccc(-n2c(SCC(=O)NNC(=S)Nc3ccccc3)nc3ccccc3c2=O)cc1	-17.9%	x	4.47µM*	6.5%	-25.7
CC1CCN(C(=O)Cn2c(=O)n(Cc3ccc4c(c3)OCO4)c(=O)c3ccccc32)CC1	-2.7%	4.2%	-7.6%	-4.4%	x
CCOC(=O)Cc1cc(=O)n(-c2nc3ccccc3s2)[nH]1	-4.3%	2.6%	10µM*	-1.4%	0.4
Cc1ccc2c(c1)NCC(C(=O)NC1CCCCC1)O2 (stereo unspecified)	-17.4%	-11.7%	7.94µM*	1.5%	0.7
O=C(CSc1nc2ccccc2c(=O)n1-c1ccc(F)cc1F)Nc1ccc2c(c1)CCC2	-1.8%	4.9%	12.6µM*	3.7%	2.3
CC(C)(C)c1ccc(O)c(CN(Cc2cc(C(C)(C)C)ccc2O)C2CCCCC2)c1	x	x	-7.7%	x	x
O=c1[nH]c(=O)n(Cl)c(=O)n1Cl	2.7%	x	x	x	x
c1nc(NC2CCCCCC2)c2[nH]cnc2n1	0.2%	0.5%	10µM*	-3.0%	-23.7
CCC(=O)N(Cc1ccc(S(N)(=O)=O)cc1)C1CC(=O)N(c2ccc(OC)cc2)C1=O (stereo unspecified)	-5.6%	-20.4%	-1.9%	1.6%	x
